# From PubChem BioAssay (NCI)
# The panel holds about 83,000 compounds, 20% with a hit somewhere; the sample as a whole holds those more often.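 96-well plates, one dose, 48 hours. Percent growth reported; active if below 10.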 A number with no mark means an inactive call. The source made the active and inactive calls.
# Test system: SK-MEL-5 melanoma
# Assay: NCI-60 one-dose screen, 48 h (100 = growth as untreated, 0 = no growth, -100 = all killed)
# Settings: 10 µM unless noted
row,Structure (SMILES),growth
1,CC(C)c1ccc(NC(=O)Nc2ccc(NC(=O)c3ccccc3N)cc2)cc1,24.3%
2,O=C(/C=C/c1cccc(Cl)c1)c1cccc(OCCCCOc2cccc(C(=O)/C=C/c3cccc(Cl)c3)c2)c1,98.6%
3,CC(C)c1ccc(C(=O)Nc2sc3cc(O)ccc3c2C#N)cc1,22.3%
4,COC(=O)/C(CCC=C(C)C)=C1\[C@@H](OC(C)=O)C[C@@]2(C)[C@H]1CC(=O)[C@H]1[C@@]3(C)CCC(N4CCCC4)[C@@H](C)[C@@H]3CC[C@@]12C (stereo partly drawn),99.2%
5,C/C(=C(\c1ccc(OCCN2CCCCCC2)cc1)c1ccc(OC(=O)Cc2ccccc2)cc1)c1ccc(Cl)cc1,40.1%
6,O=C(Cn1nnc2ccccc21)N/N=C/c1ccccc1F,102%
7,CCN(CC)CCOc1nc2c3ccc(Cl)cc3nn2c2ccccc12,51.3%
8,COc1ccc(NC(=O)c2ccc(C(=O)Nc3ccc(OC)cc3OC)cc2)c(OC)c1,96.7%
9,NC(=O)OCCn1cc(-c2nc(-c3c[nH]c4ncccc34)cs2)c2ccccc21,18.5%
10,CCOC(=O)c1c(-c2ccc(Cl)cc2)c(C#N)c2c(C#N)c(N)nn2c1N,52.3%
11,CCOC(=O)c1c(C)nc2ccccc2c1/C=C/c1ccc(OC)cc1,2.63% (active)
12,O=C(/C=C/C12c3ccccc3C(c3ccccc31)C1C(=O)NC(=O)C12)c1ccccn1 (stereo not drawn),3.65% (active)
13,Cn1c(/C=C/[N+](=O)[O-])cc2ccccc21,47.2%
